Reference: PubChem BioAssay (NCI)
The panel holds about 79,000 compounds, 15% with a hit somewhere; the sample as a whole holds those more often. Unmarked numbers belong to inactive results. Active and inactive are the calls of the source. Cut-off read from the data, not from the text of the source: active = growth inhibition above about 70%; inactive = the rest.

assay: NCI Yeast Anticancer Drug Screen. Data for the rad50 strain (AID 155);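 note: 0% = growth of vehicle-only cultures of the same strain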; conditions: S. cerevisiae rad50 strain growth inhibition; at 50.0 µM; hits give high values
Summary of the method: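 Growth of the mutant yeast was measured after compound exposure and referenced to vehicle-treated cultures.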

| Structure (SMILES) | growth inhibition |
| --- | --- |
| CC12CCC(/C(=C/N(O)/C=C3\C(=O)C4(C)CCC3C4(C)C)C1=O)C2(C)C | -17.6% |
| O=C(NC(=O)c1ccc(Cl)c(Cl)c1)Nc1ccc(Cl)cc1 | -1.45% |
| CSC(=Nc1nnc(-c2ccc([N+](=O)[O-])cc2)s1)SC | 8.35% |
| COc1cc(C)c(OC)c(C/C=C(\C)CC2=C(CC(C)(C)O)C(=O)[C@]3(C)CCC[C@]3(C)C2)c1 | 33.6% |
| N/N=C1\CC(=O)NC(=O)N1 | -2.15% |
| CC(=O)OC1C(=O)OC(=O)C1OC(C)=O (stereo not given) | 9.6% |
| N#Cc1cc(Cl)ccc1N=Cc1c(Cl)cccc1Cl | 19.4% |
| CCc1ccccc1NOC | 7.65% |
| CSc1nc2c(c(=O)n1C)N=C(c1ccc([N+](=O)[O-])cc1)CC(c1ccccc1)N2 (stereo not given) | 6.8% |
| O=P1(O)c2ccccc2Oc2ccccc21 | -4% |
| Cn1c(N)nc2c1c(=O)[nH]c(=O)n2C | 12.6% |
| C/C=C(\C)C(=O)OC1CC(OC(=O)/C(C)=C/C)C2(C)C3C(=O)C=C(C)C2C3C1(C)C (stereo not given) | 18.8% |
| O=C(O)CCCc1ccc(O)cc1 | 7.1% |
| O=C1CC(c2ccccc2)S(=O)c2ccccc2N1 (stereo not given) | -7.5% |
| Cc1ccc(S(=O)(=O)NN=C2CC3C4CCC5C4CC3C25)cc1 (stereo not given) | 21.9% |
| CCC(/C=C/c1ccccc1)=N\NC(=O)c1ccc(C)cc1 | 9.4% |
| CCCCC1CCCCC1=O (stereo not given) | 16.4% |
| CCC(C)C/C(C)=N\NC(N)=O (stereo not given) | 1.75% |
| CC(=O)Nc1ccc(/C=C(\NC(=O)c2ccccc2)C(=O)NNS(=O)(=O)c2ccc(C)cc2)cc1 | 21.6% |
| O=[n+]1c2ccccc2n([O-])c2cn(-c3ccccc3)c(-c3ccccc3)c21 | 73.5% (active) |

| Structure (SMILES) | growth inhibition |
| --- | --- |
| O=C1c2ccccc2C(=O)N1/N=C1/SC(=Nc2ccccc2)C(=Nc2ccccc2)N1c1ccccc1 | 6.3% |
| CCCCCCCCCCCC(=O)OCC1OC(n2cc(F)c(=O)[nH]c2=O)C(N)C(OC(=O)CCCCCCCCCCC)C1O (stereo not given) | -9% |
| O=CC(=O)c1cccc([N+](=O)[O-])c1 | 3.55% |
| O=C(Cc1ccccc1C(=O)O)c1ccccc1 | -16.6% |
| CC(C)(C)/C(CC(=O)CCC(=O)Nc1ccc(Cl)cc1)=N\NC(N)=S | 11.7% |
| CCc1ccc(/C(C#N)=C/c2ccccc2Cl)cc1 | 21.9% |
| CCOC(=O)c1cnc2ccccn2c1=O | 5.15% |
| CSC1NC(c2ccccc2)=C(C#N)C(=O)N1C1OCC(OC(C)=O)C(OC(C)=O)C1OC(C)=O (stereo not given) | -9.1% |
| COC(=O)/C(=N\N)C(C(=O)C(=O)Nc1nc(=S)[nH][nH]1)c1nc2ccc([N+](=O)[O-])cc2[nH]c1=O (stereo not given) | 2.3% |
| C(/C=C/c1csnn1)=C\c1ccccc1 | 8.9% |
| Cc1ccc(S(=O)(=O)CNC(=O)C(O)(O)C(F)(F)F)cc1 | -24.9% |
| C=C(C)C1CCC2(C=O)CCC3(C)C(CCC4C5(C)CCC(O)C(C)(C)C5CCC43C)C12 (stereo not given) | 25.9% |
| CCOC(=O)c1c(C)c(C)n2c1NC(=O)C2 | -4.5% |
| N/N=C(\NN)c1ccccc1 | 11.7% |
| Cc1ccc(C2(O)c3ccccc3N=NN2C)cc1 (stereo not given) | 2.6% |
| O=C1Nc2noc(=O)nc2NO1 | 13.1% |
| CCCCCCCCCCCCCCCCCC(=O)c1ccc(OC)c(OC)c1 | -14.8% |
| Cc1cccc(NS(=O)(=O)c2ccc(Cl)cc2)c1C | 98.5% (active) |
| CCOC(=O)C1C(=S)NC(=O)C1C#N (stereo not given) | 0.3% |
| CCC1(C#N)N=C(c2ccccc2)c2ccccc2N1C(=O)OC (stereo not given) | 5.7% |

assay: NCI Yeast Anticancer Drug Screen. Data for the mec2-1 strain (AID 157); conditions: S. cerevisiae mec2-1 strain, at 50.0 µM, hits give high values
Summary of the method: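 Using mec2-1 yeast: add compound, measure growth, express inhibition versus vehicle-treated cultures.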

| Structure (SMILES) | growth inhibition |
| --- | --- |
| CC12CCC(/C(=C/N(O)/C=C3\C(=O)C4(C)CCC3C4(C)C)C1=O)C2(C)C | -11.8% |
| O=C(NC(=O)c1ccc(Cl)c(Cl)c1)Nc1ccc(Cl)cc1 | -13.8% |
| CSC(=Nc1nnc(-c2ccc([N+](=O)[O-])cc2)s1)SC | 1.2% |
| COc1cc(C)c(OC)c(C/C=C(\C)CC2=C(CC(C)(C)O)C(=O)[C@]3(C)CCC[C@]3(C)C2)c1 | 25.8% |
| N/N=C1\CC(=O)NC(=O)N1 | -11.1% |
| CC(=O)OC1C(=O)OC(=O)C1OC(C)=O (stereo not given) | 0.9% |
| N#Cc1cc(Cl)ccc1N=Cc1c(Cl)cccc1Cl | 16.5% |
| CCc1ccccc1NOC | -1.9% |
| CSc1nc2c(c(=O)n1C)N=C(c1ccc([N+](=O)[O-])cc1)CC(c1ccccc1)N2 (stereo not given) | 3.1% |
| O=P1(O)c2ccccc2Oc2ccccc21 | -2.2% |
| Cn1c(N)nc2c1c(=O)[nH]c(=O)n2C | -0.75% |
| C/C=C(\C)C(=O)OC1CC(OC(=O)/C(C)=C/C)C2(C)C3C(=O)C=C(C)C2C3C1(C)C (stereo not given) | 5.85% |
| O=C(O)CCCc1ccc(O)cc1 | 11.7% |
| O=C1CC(c2ccccc2)S(=O)c2ccccc2N1 (stereo not given) | 5.25% |
| Cc1ccc(S(=O)(=O)NN=C2CC3C4CCC5C4CC3C25)cc1 (stereo not given) | -4.5% |
| CCC(/C=C/c1ccccc1)=N\NC(=O)c1ccc(C)cc1 | 10.7% |
| CCCCC1CCCCC1=O (stereo not given) | -15.2% |
| CCC(C)C/C(C)=N\NC(N)=O (stereo not given) | 0.1% |
| CC(=O)Nc1ccc(/C=C(\NC(=O)c2ccccc2)C(=O)NNS(=O)(=O)c2ccc(C)cc2)cc1 | 17.7% |
| O=[n+]1c2ccccc2n([O-])c2cn(-c3ccccc3)c(-c3ccccc3)c21 | 67.4% |

| Structure (SMILES) | growth inhibition |
| --- | --- |
| O=C1c2ccccc2C(=O)N1/N=C1/SC(=Nc2ccccc2)C(=Nc2ccccc2)N1c1ccccc1 | 0% |
| CCCCCCCCCCCC(=O)OCC1OC(n2cc(F)c(=O)[nH]c2=O)C(N)C(OC(=O)CCCCCCCCCCC)C1O (stereo not given) | -34.9% |
| O=CC(=O)c1cccc([N+](=O)[O-])c1 | 7.75% |
| O=C(Cc1ccccc1C(=O)O)c1ccccc1 | -18.6% |
| CC(C)(C)/C(CC(=O)CCC(=O)Nc1ccc(Cl)cc1)=N\NC(N)=S | -6.75% |
| CCc1ccc(/C(C#N)=C/c2ccccc2Cl)cc1 | 40.5% |
| CCOC(=O)c1cnc2ccccn2c1=O | 6.15% |
| CSC1NC(c2ccccc2)=C(C#N)C(=O)N1C1OCC(OC(C)=O)C(OC(C)=O)C1OC(C)=O (stereo not given) | -15.6% |
| COC(=O)/C(=N\N)C(C(=O)C(=O)Nc1nc(=S)[nH][nH]1)c1nc2ccc([N+](=O)[O-])cc2[nH]c1=O (stereo not given) | -7.65% |
| C(/C=C/c1csnn1)=C\c1ccccc1 | 8.85% |
| Cc1ccc(S(=O)(=O)CNC(=O)C(O)(O)C(F)(F)F)cc1 | -2.5% |
| C=C(C)C1CCC2(C=O)CCC3(C)C(CCC4C5(C)CCC(O)C(C)(C)C5CCC43C)C12 (stereo not given) | 37% |
| CCOC(=O)c1c(C)c(C)n2c1NC(=O)C2 | -4.6% |
| N/N=C(\NN)c1ccccc1 | 12.2% |
| Cc1ccc(C2(O)c3ccccc3N=NN2C)cc1 (stereo not given) | 0.5% |
| O=C1Nc2noc(=O)nc2NO1 | 4.8% |
| CCCCCCCCCCCCCCCCCC(=O)c1ccc(OC)c(OC)c1 | -12.8% |
| Cc1cccc(NS(=O)(=O)c2ccc(Cl)cc2)c1C | 98.3% (active) |
| CCOC(=O)C1C(=S)NC(=O)C1C#N (stereo not given) | -0.05% |
| CCC1(C#N)N=C(c2ccccc2)c2ccccc2N1C(=O)OC (stereo not given) | -1.9% |
